# From PubChem BioAssay (NCATS)
# Records with an inconclusive call do not appear. A number with no mark means an inactive call. The source made the active and inactive calls. Calls come from the whole dose curve; as a rule, active = well fitted inhibition curve with a large enough effect; inconclusive = small, poorly fitted or top-dose-only effect; inactive = flat fitted curve, though single readings scatter.
# Assay: P-glycoprotein substrates identified in KB-8-5-11 adenocarcinoma cell line, qHTS therapeutic library screen (AID 1346987); note: nearly all actives have a fitted effect of over 65% in size
# Details: KB-8-5-11 (P-gp overexpressing) viability, CellTiter-Glo, 72 h; series mostly up to 44.5 µM; activity change, negative = cytotoxicity: at the top concentration
# How it was run: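 KB-8-5-11: colchicine-selected sub-line of KB-3-1 over-expressing P-gp; assay medium lacked colchicine. 72 h drug exposure at 37 degree C, CellTiter-Glo.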
# % is set by controls: 0 for no effect and ±100 for the full control effect.
SMILES,"activity change, negative = cytotoxicity",outcome
COc1ccc(CC(=O)NCc2ccccc2-c2ccccc2C(=O)NCCc2cccnc2)cc1,-14.2%,
O=C(/C=C/c1ccccc1)O[C@@H]1[C@@H](CO)O[C@@](CO)(O[C@H]2O[C@H](CO)[C@@H](O)[C@H](O)[C@H]2O)[C@H]1O,9.6% [at 17.3 µM],
CC1(C)CC2C3=CCC4[C@@]5(C)CC[C@H](OC6OCC(O)C(OC7OC(CO)C(O)C(O)C7O)C6O)C(C)(C)C5CC[C@@]4(C)[C@]3(C)C[C@H](O)[C@@]2(CO)[C@H](OC(=O)c2ccccc2)C1 (stereo partly specified),-4.21% [at 9.29 µM],
CC(C)(O)C(O)C(=O)OCc1ccc(O[C@@H]2O[C@H](CO)[C@@H](O)[C@H](O)[C@H]2O)cc1 (stereo partly specified),5.32% [at 17.3 µM],
C/C(=C\CCC(C)C1CC(O)C2(C)C3CCC4C(C)(C)C(OC5OCC(O)C(O)C5O)CCC45CC35CC(O)C12C)C(=O)O (stereo unspecified),,inactive [at 17.3 µM]
C=C1C(OC(C)=O)[C@@]23CCC4[C@](C)(C(=O)O)CCC[C@@]4(C)[C@]2(O)CC[C@H]1C3 (stereo partly specified),-2.24%,
CC1=CCC(O)C2(C)CCC3C(C)C(=O)OC3C12 (stereo unspecified),-0.961%,
O=C(NC1Cc2ccccc2N(C[C@@H](O)CO)C1=O)c1cc2cc(Cl)sc2[nH]1 (stereo partly specified),0.381%,
O=C(CCc1ccccc1)c1c(O)c([C@@H]2O[C@H](CO)[C@@H](O)[C@H](O)[C@H]2O)c(O)c([C@@H]2O[C@H](CO)[C@@H](O)[C@H](O)[C@H]2O)c1O,,inactive [at 17.3 µM]
C=C(C(=O)O)C1CC(O)C2(C)CCCC(C)(O)C2C1 (stereo unspecified),,inactive
OC[C@H]1O[C@@H](Oc2cc(O)cc(-c3cc4ccc(O[C@@H]5O[C@H](CO)[C@@H](O)[C@H](O)[C@H]5O)cc4o3)c2)[C@H](O)[C@@H](O)[C@@H]1O,,inactive [at 17.3 µM]
